Among all 16,000 compounds or so, about 2,600 (16%) were called active. Not shown: some 20% with an inconclusive outcome. Calls follow the shape of the dose curve; as a rule, active = well fitted curve in the direction sought with a large enough effect; inconclusive = small, poorly fitted or top-dose-only effect, or effect the other way; inactive = no such curve, though single readings can be large or run the other way. The list is a sample of the results.
% is scaled to controls: 0 for no effect and ±100 for the full control effect.

Sequence of Cytochrome P450 2D6 (Homo sapiens) (P10635 whole entry, looked up): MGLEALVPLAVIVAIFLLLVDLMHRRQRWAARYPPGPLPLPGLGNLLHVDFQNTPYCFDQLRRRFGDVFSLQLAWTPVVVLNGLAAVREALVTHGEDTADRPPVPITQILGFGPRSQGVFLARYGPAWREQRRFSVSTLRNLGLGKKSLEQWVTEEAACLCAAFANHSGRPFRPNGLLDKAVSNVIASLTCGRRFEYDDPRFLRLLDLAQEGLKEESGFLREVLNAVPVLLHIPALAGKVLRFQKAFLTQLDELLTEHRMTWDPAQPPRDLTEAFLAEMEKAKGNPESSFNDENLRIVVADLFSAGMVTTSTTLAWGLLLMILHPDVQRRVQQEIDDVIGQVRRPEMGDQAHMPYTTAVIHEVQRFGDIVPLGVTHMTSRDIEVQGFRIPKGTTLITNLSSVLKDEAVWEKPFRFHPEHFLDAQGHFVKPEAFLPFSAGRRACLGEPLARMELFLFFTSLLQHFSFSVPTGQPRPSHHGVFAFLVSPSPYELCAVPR

This experiment concerns the target Cytochrome P450 2D6 (Homo sapiens) (UniProt P10635). Nature of the experiment: Cytochrome panel assay with activity outcomes. The settings on record: recombinant CYP, pro-luciferin dealkylation, luminescence, p450-cyp2d6; series mostly up to 57.1 µM.
As usually defined, the AC50 is the concentration giving half of the maximal activity seen. With `O=[n+]1c2c(n([O-])c3cc(F)c(F)cc31)CCCC2`, the AC50 entry was “inactive”.
Same read-out and setting: the same measure for `CS(=O)(=O)N1CCC2(CCN(C(=O)Nc3cccc(C#N)c3)CC2)CC1`: “inactive”; for `COc1ccc(OCCNS(=O)(=O)c2ccc3oc4ccccc4c3c2)cc1`: “inactive”; for `CCN(CC)c1ccc(NC(=O)c2cccnc2)c(C)c1`: “inactive”.
As to `CO[C@H]1COC(=O)C/C=C\[C@@H](C)COC(=O)[C@H]2CCCN2C(=O)C/C=C\[C@H]1C`, the activity, negative = inhibition is -1.87% [at 11.4 µM] (inactive).
For the molecule `COc1ccc(CNC(=O)CN(CC2CCCO2)C(=O)CNS(=O)(=O)c2ccccc2)cc1` (centres undefined), the AC50 result is “inactive”.
Still for that read-out and setting: next, `CC1CCCC(NC(=O)c2n[nH]c(=O)c3ccccc23)C1C` (centres undefined): “inactive”; `CCn1c(-c2nonc2NC(=O)c2ccccc2)nc2ccccc21`: “inactive”.
Still for that read-out and setting: the same measure for `Cc1ccc(NC(=O)CSCC(=O)Nc2ccc(N3CCOCC3)c(Cl)c2)cc1`: 14.1 µM (active).
Turning to `CC(C)Cc1nnc(NC(=O)c2ccc([N+](=O)[O-])cc2)s1`, the AC50 result was “inactive”.
Turning to `COc1ccc(Br)c2c1C[C@H](C(=O)O)CC2`, the activity, negative = inhibition was 7.4% [at 11.4 µM] (inactive).
With `O=c1[nH]c(=O)n([C@@H]2C[C@H](O)[C@H](CO)O2)cc1I`, the AC50 entry is “inactive”.
The same measure, in the same setting: next, `CC(C)(C)NC[C@H](O)COc1cccc2[nH]c(=O)[nH]c12`: “inactive”; `O=C(Nc1ccc(F)cc1)c1ccc(-n2ccnc2)nc1`: 0.178 µM (active).
In the case of `CCn1c(SCC(=O)c2ccc(OC)cc2)nnc1C1CC1`, the AC50 was 14.1 µM (active).
On the same count and under the same terms, the same measure for `CN(C)Cc1ccccc1-c1ccc2ncnc(NCc3ccccc3)c2c1`: 7.94 µM (active); for `COc1cccc2c(=O)c(C(=O)NCc3cccs3)c[nH]c12`: 12.6 µM (active); for `CNc1ncncc1-c1ccc(C(=O)N(C)C)cc1`: “inactive”.
For `Cc1nc2ncnn2c(C)c1CCC(=O)NCCC1=CCCCC1`, the AC50 entry was “inactive”.
As for `CCCn1nc2cc(C(=O)NCc3ccc(C)cc3)ccc2c1OC`, the AC50 result was “inactive”.
With `CC(C)(SCc1ccccc1)[C@H](N)C(=O)O`, the activity, negative = inhibition is 1.44% [at 11.4 µM] (inactive).
On to `Cc1ccc(N=C/C(C(=O)C(F)(F)F)=C(\O)c2cccs2)cc1`, for which the AC50 entry was “inactive”.
In the case of `O=C(N/N=C/c1ccncc1)c1cc2c(ccc3ccccc32)o1`, the AC50 entry is “inactive”.
Still for that read-out and setting: the same measure for `O=S(=O)(c1ccccc1)N1CCC2(CCN(C(c3ccccc3)c3ccccc3)CC2)CC1`: “inactive”; for `O=C(c1cnccn1)N1CCC2(CC1)CCN(c1ccccn1)CC2`: “inactive”.
The same measure, in the same setting: next, `COc1ccc2[nH]cc(CCNc3ccnc(-c4ccoc4)n3)c2c1`: 12.6 µM (active).
Still for that read-out and setting: the same measure for `COc1cc2nc(N3CCN(C(=O)c4ccco4)CC3)nc(N)c2cc1OC`: “inactive”.
Take `COc1ccc(CNc2ncncc2-c2cccc(C#N)c2)c(OC)c1`: the AC50 was 5.01 µM (active).
Still for that read-out and setting: the same measure for `CC[C@H]1C(=O)OC[C@H]1Cc1cncn1C`: “inactive”; for `Cc1ccc(CNC(=O)C2CC(c3ccccc3[N+](=O)[O-])=NO2)cc1` (centres undefined): “inactive”.
Same read-out and setting: next, `CC(=O)Nc1ccc(S(=O)(=O)N2CCC(N(C)CCC(C)C)CC2)cc1`: 8.91 µM (active).
Same read-out and setting: the same measure for `CCC(=O)Nc1cccc(NC(=O)c2cccc([N+](=O)[O-])c2)c1`: “inactive”.
Turning to `CCN(CC(=O)O)CC(=O)O`, the activity, negative = inhibition is 9.63% [at 11.4 µM] (inactive).
Take `CO/N=C(\C(=O)N[C@@H]1C(=O)N2C(C(=O)O)=C(COC(N)=O)CS[C@@H]12)c1ccco1`: the activity, negative = inhibition was 10.6% [at 25.6 µM] (inactive).
As for `CCOC(=O)c1cnc(-c2ccccc2)nc1Oc1cccc(Cl)c1`, the AC50 result is “inactive”.
Turning to `Cc1cc(Cl)nc2ccc(Cc3ccc4nc(Cl)cc(C)c4c3)cc12`, the activity, negative = inhibition was -2.9% [at 11.4 µM] (inactive).
With `C/C(=N\NC(=O)C1CC1c1ccccc1)c1cccs1` (centres undefined), the AC50 entry was “inactive”.
`Cn1c(=O)c2[nH]c(C3CCCC3)nc2n(C)c1=O`: the AC50 result is “inactive”.
Same read-out and setting: the same measure for `CCN1C(=O)/C(=C2\SC(=S)N(CCCOC)C2=O)c2ccccc21`: “inactive”; for `COc1ccccc1CN1CCC2(CC1)CCN(S(C)(=O)=O)CC2`: 0.02 µM (active); for `Clc1ccc(-c2nnc(CCc3ccccc3)o2)c(Cl)c1`: 11.2 µM (active).
On the same count and under the same terms, the same measure for `COCCn1c(=O)c(-c2cccs2)nc2cnc(Oc3ccccc3)nc21`: “inactive”.
With `CCNCCCNCCCNCCCNCC`, the AC50 result is “inactive”.
The same measure, in the same setting: next, `COc1ccc(CNC(=O)C(c2ccc(C)cc2)N(Cc2cccs2)C(=O)c2ccc3c(c2)OCCO3)cc1` (centres undefined): “inactive”; `O=C(Nc1ccccc1)N1CCCC2(CCN(C(=O)c3ccco3)CC2)C1`: “inactive”; `Cc1cnc(CNc2ccnc(-c3cccc(NS(C)(=O)=O)c3)n2)cn1`: “inactive”.
On to `C=CCn1c(SCC(=O)Nc2c(C)n(C)n(-c3ccccc3)c2=O)nc2sc(C)c(-c3ccccc3)c2c1=O`, for which the AC50 result was “inactive”.
Regarding `O=C1OC(OC2CCCCC2)(c2ccccc2)c2ccccc21` (centres undefined), the AC50 entry is “inactive”.
The same measure, in the same setting: the same measure for `Cc1noc(C)c1CS(=O)(=O)c1ccc(Br)cc1`: “inactive”.
As for `Cc1c(Cl)cccc1NC(=O)C[C@H]1Sc2ccccc2NC1=O`, the activity, negative = inhibition was -12% [at 11.4 µM] (inactive).
The same measure, in the same setting: the same measure for `Cc1cc2c(=O)[nH]c(N)nc2nc1C`: 14.7% [at 11.4 µM] (inactive).
Turning to `COc1cccc(Nc2ncc3ncc(=O)n(CCC#N)c3n2)c1`, the AC50 result was “inactive”.
On the same count and under the same terms, the same measure for `O=C1Nc2ccc(F)cc2C12SCCS2`: “inactive”; for `CN1CCC(=C2c3ccccc3Sc3ccccc32)CC1`: 3.98 µM (active).
The same measure, in the same setting: next, `CC1=C(C(=O)OCc2ccccc2)C(c2ccc(Cl)cc2)NC(=O)N1CCCCCC(=O)O` (centres undefined): “inactive”; `O=C(Nc1cccc2ncccc12)c1cccc(F)c1`: “inactive”.
As to `COC(=O)C/C=C\[C@@H](C)[C@@H](/C=N\OC[C@@H]1O[C@H](c2ccccc2)C=C[C@@H]1Oc1ccc(OC)cc1)NS(=O)(=O)c1ccc(C)cc1`, the activity, negative = inhibition was -14% [at 11.4 µM] (inactive).
Consider `COCCNc1ncncc1-c1c(C)noc1C`, for which the AC50 result is “inactive”.
Same read-out and setting: next, `OC(COCC1COc2ccccc2O1)CN1CCc2ccccc2C1` (centres undefined): 0.447 µM (active); `CCCCCCC/C=C\CCCCCCCCC(=O)O`: “inactive”.
With `CC(C)C12CN3CC(C(C)C)(CN(C1)C3c1ccco1)C2=O` (centres undefined), the AC50 entry is “inactive”.
In the case of `CC(=O)c1sc(N)c(C(=O)OC(C)C)c1C`, the AC50 entry is “inactive”.
Still for that read-out and setting: the same measure for `Cc1nc2ccccn2c1C(=O)N/N=C/c1ccccc1[N+](=O)[O-]`: “inactive”.
Same read-out and setting: next, `CN(C)S(=O)(=O)Oc1cccc(C(=O)Nc2ccc(Cl)c(Cl)c2)c1`: “inactive”; `COc1ccc(/C(O)=C2\C(=O)C(=O)N(c3cc(C)on3)C2c2ccc(OC)c(OC)c2)cc1OC` (centres undefined): “inactive”.
Turning to `CCc1c(C)nc(N)n2c(SCC(=O)Nc3ccccc3)nnc12`, the AC50 is 1.41 µM (active).
For `O=C1[C@@H]2[C@H]3[C@H](O)[C@H](O)C/C(=N/OC[C@@H](O)COCc4ccco4)[C@@H]3CC[C@H]2C(=O)N1c1ccc(F)cc1F`, the activity, negative = inhibition is 10.9% [at 11.4 µM] (inactive).
Consider `CCOC(=O)CSc1nc(-c2ccccc2)nc2ccccc12`, for which the AC50 result was “inactive”.
In the case of `Fc1ccc2c(c1)C1C=CCC1C(c1cc3c(cc1Br)OCO3)N2` (centres undefined), the AC50 entry is “inactive”.
Same read-out and setting: next, `CCNC(=S)NNC(=O)c1cc(CC(C)C)nc2ccccc12`: “inactive”.
Take `O=C(O)c1cccc(C(=O)O)c1S(=O)Cc1ccccc1` (centres undefined): the activity, negative = inhibition was -0.655% [at 11.4 µM] (inactive).
With `COc1ccc(N2C(=O)NC3CC2(C)Oc2ccccc23)cc1OC` (centres undefined), the AC50 result was “inactive”.
Still for that read-out and setting: next, `COC(=O)[C@H]1C[C@@H]1[C@H](NC(=O)c1cnccn1)c1ccccc1`: “inactive”.
Same read-out and setting: the same measure for `CC(=O)NCCNc1nc(-c2ccccc2C(F)(F)F)nc2ccccc12`: 3.98 µM (active); for `c1ccc(CNc2nc(-c3ccoc3)nc3ccccc23)cc1`: 10 µM (active); for `CC1(C)CC(=O)C(C(C#Cc2ccccc2)C2=C(O)CC(C)(C)CC2=O)=C(O)C1`: “inactive”.
As for `Nc1ccc(N2C(=O)c3ccccc3C2=O)c(Cl)c1`, the AC50 result was “inactive”.
For `COC(=O)[C@@]1(Cc2ccc(F)cc2)[C@@H]2C(=CC(=O)[C@H]2CC(=O)C(=O)N(C)C)CN1C(=O)c1ccccc1`, the AC50 entry is “inactive”.
The same measure, in the same setting: the same measure for `Cc1ccc(NC(=S)c2nc3ccccc3s2)cc1`: “inactive”; for `O=C(CCCCCn1c(=O)[nH]c2ccsc2c1=O)NCc1ccc2c(c1)OCO2`: 17.8 µM (active).
`O=C(Nc1ccc(F)cc1Cl)c1ccc2c(=O)n3c(nc2c1)CCCCC3`: the AC50 entry is “inactive”.
In the case of `NC(N)=NC(N)=Nc1c(F)c(F)c(F)c(F)c1F`, the activity, negative = inhibition was 13.6% [at 11.4 µM] (inactive).
With `COC(=O)N1CCC2(CC1)CN(c1ccc(-c3ccccc3)cc1)C2`, the AC50 entry is “inactive”.
Same read-out and setting: next, `CCOc1nc(NC(C)C)nc(NC(C)C)n1`: “inactive”; `CCNc1ncc2nc(-c3cn(C)c4ccccc34)c(=O)n(Cc3cccs3)c2n1`: “inactive”.
Take `CO[C@H]1COC(=O)C/C=C\[C@H](C)COC(=O)[C@@H](C)NC(=O)C/C=C\[C@@H]1C`: the activity, negative = inhibition was 10.1% [at 11.4 µM] (inactive).
On to `CCCCCCCCC[n+]1cccc2c3ccccc3ccc21`, for which the AC50 was 0.0708 µM (active).
`CN(C)CCC=C1c2ccccc2C=Cc2ccccc21`: the AC50 is 6.31 µM (active).
Take `CCCC[C@H]1C(=O)N(c2ccccc2)N(c2ccc(O)cc2)C1=O`: the AC50 entry was “inactive”.
For the molecule `NCCCCNCCCN`, the AC50 result is “inactive”.
As to `O=c1c2ccc([N+](=O)[O-])c3cccc(c32)c2nc3ccccc3n12`, the AC50 result was “inactive”.
For the molecule `COc1ccc(/C=C/C(=O)Nc2nc(C)cc(C)n2)cc1OC`, the AC50 entry is “inactive”.
On the same count and under the same terms, next, `CC1CCN(C(=O)CN(C)S(=O)(=O)c2cccc3nsnc23)CC1`: “inactive”; `Cc1cccc(NC(=O)NNC(=O)c2cc(-c3ccccc3Cl)nc3ccccc23)c1`: “inactive”; `CCn1c(N2CCN(C(=O)Nc3ccc(F)cc3)CC2)nc2ccccc21`: “inactive”.
As to `CN1CCC(=C2c3ccccc3C=Cc3ccccc32)CC1`, the AC50 is 2.51 µM (active).
On the same count and under the same terms, next, `C[C@@H](C(=O)NCCF)[C@H]1C[C@]1(C)[C@H](NC(=O)OCc1ccccc1)c1ccccc1`: 6.31 µM (active); `CC[C@]1(O)C[C@@H]2CN(CCc3c([nH]c4ccccc34)[C@](C(=O)OC)(c3cc4c(cc3OC)N(C)[C@H]3[C@](O)(C(=O)OC)[C@@H](C(=O)OC)[C@@]5(CC)C=CCN6CC[C@@]43[C@@H]65)C2)C1`: “inactive”.
In the case of `COc1cc(C(=O)NC(=S)Nc2ccc(Cl)c(C(=O)O)c2)cc(OC)c1OC`, the AC50 entry is “inactive”.
On to `N=C(N)SCc1cccc2c(=O)cc(-c3ccccc3)oc12`, for which the AC50 was 2.51 µM (active).
Consider `O=C(Nc1ccc2c(c1)Cc1ccccc1-2)[C@@H]1[C@H](C(=O)O)[C@]2(Cl)C(Cl)=C(Cl)[C@@]1(Cl)C2(Cl)Cl`, for which the activity, negative = inhibition is -10.2% [at 11.4 µM] (inactive).
`OCCCNc1ncnc2[nH]ncc12`: the activity, negative = inhibition was 15.1% [at 11.4 µM] (inactive).
Consider `O=c1c(-c2cccs2)nc2cnc(Oc3cccc(Cl)c3)nc2n1C[C@H]1CCCO1`, for which the AC50 entry was “inactive”.
With `Cc1ccc(C(C(=O)NCc2ccco2)N(C(=O)CNC(=O)c2cccs2)c2ccc(C)cc2)cc1` (centres undefined), the AC50 entry is “inactive”.
With `COc1cccc(C(=O)N(C)c2nnc(-c3ccncc3)s2)c1`, the AC50 was 2 µM (active).
The same measure, in the same setting: the same measure for `COc1ccccc1N1CCN(CCN2C(=O)CC3(CCCC3)CC2=O)CC1`: “inactive”; for `CN(C1CCCCC1)S(=O)(=O)c1ccc(NC(=S)NC(=O)c2cccs2)cc1`: “inactive”; for `CN(C)c1ccc(-c2nccc(NCc3cccs3)n2)cc1`: 0.126 µM (active).
Same read-out and setting: the same measure for `O=C1CCN(S(=O)(=O)c2ccccc2)N1`: “inactive”.
